# From PubChem BioAssay (NCATS)
# “And” between values parts separate entries of the source, which are not always exact repeats. Identical values can stand only once. Records with an inconclusive call do not appear. The source holds several records for some structures; these can differ, active in one and inactive in another. The source made the active and inactive calls. Calls follow the shape of the dose curve; as a rule, active = well fitted inhibition curve with a large enough effect; inconclusive = small, poorly fitted or top-dose-only effect; inactive = flat fitted curve, though single readings scatter.
# Test: Drug repurposing screens with cells derived from glioblastoma tumor samples (AID 1345199); also: nearly all actives have a fitted effect of over 40% in size
# Conditions: GBM patient neurospheres viability, ATP luminescence, 48 h; at 21.3 µM (top of the series); tumour line A
# Procedure, shortened: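 Primary testing used CD133+ neurospheres from four GBM patients, seven concentrations, 48 h exposure and ATP-based viability; confirmation added three slower-growing patient lines.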
# % is scaled to controls: 0 for no effect and ±100 for the full control effect.
row,SMILES,"activity, negative = cell killing"
1,Cc1ccc(C(=O)c2ccc(CC(=O)O)n2C)cc1,-10.3% (inactive)
2,CN(C)[C@@H]1C(=O)C(C(=O)NCN2CCCC2)=C(O)[C@@]2(O)C(=O)C3=C(O)c4c(O)cccc4[C@@](C)(O)C3C[C@@H]12 (stereo not given in full),-7.96% (inactive)
3,O=C(O)Cc1ccc(-c2ccccc2)cc1,-23.3% (inactive)
4,Cc1c(N)c(=O)n(-c2ccccc2)n1C,-17.4% (inactive)

# Same assay, conditions: GBM patient neurospheres viability, ATP luminescence, 48 h; at 45.9 µM (top of the series); tumour line B
row,SMILES,"activity, negative = cell killing"
1,N=C(N)N,-7.3% (inactive)
2,O=C(/C=C/c1ccccc1)NCCO,-16.2% (inactive)
3,COc1cc2c3cc1Oc1cc(ccc1O)C[C@@H]1c4c(cc(OC)c(O)c4Oc4ccc(cc4)C[C@@H]3N(C)CC2)CC[N+]1(C)C,1% (inactive)
4,O=C(Nc1ccc(C(=O)O)c(O)c1)c1ccccc1,-14.9% (inactive)
5,CO[C@@]1(NC(=O)Cc2cccs2)C(=O)N2C(C(=O)O)=C(COC(N)=O)CS[C@@H]21,3.39% (inactive) and 0.545% (inactive)
6,Nc1ccc(O)c(C(=O)O)c1,-12.4% (inactive)
7,C=CCCCCCCCCC(=O)O,-14.2% (inactive)
8,Nc1c(CC(=O)O)cccc1C(=O)c1ccc(Br)cc1,-6.17% (inactive)
9,O=C(OCc1ccccc1)c1ccccc1,-4.23% (inactive)
10,CN(C)[C@@H]1C(=O)C(C(=O)NCN2CCCC2)=C(O)[C@@]2(O)C(=O)C3=C(O)c4c(O)cccc4[C@@](C)(O)C3C[C@@H]12 (stereo not given in full),-10.2% (inactive)
11,CC(C(=O)O)c1ccc2c(c1)[nH]c1ccc(Cl)cc12 (stereo not given),-6.45% (inactive)
12,CCCOC(=O)c1ccc(O)cc1,-2.89% (inactive)
13,CCCCCCCCCCCC(=O)[O][Sn]([CH2]CCC)([CH2]CCC)[O]C(=O)CCCCCCCCCCC,-6.49% (inactive)
14,CCOC(=O)c1ccccc1O,-4.37% (inactive) and -22.2% (inactive)
15,c1ccc2sc(SSc3nc4ccccc4s3)nc2c1,-16.9% (inactive)
16,CC(=O)c1ccc(OCC(=O)N2CCCCC2)cc1,-9.55% (inactive)
17,CCOc1ccc2nc(S(N)(=O)=O)sc2c1,-0.995% (inactive)
18,CCCCCCCCCCCCCCCC(=O)OC(C)C,-2.41% (inactive)
19,CCCCCCCCCCCCCCCCCC(=O)O,-6.65% (inactive)
20,CCC1C(=O)OCC1Cc1cncn1C (stereo not given),-2.95% (inactive)
21,Nc1ccc(C(=O)O)c(O)c1,-5.49% (inactive)
